From PubChem BioAssay AID1376 (SRMLSC, 2008)
Values joined by “and” are separate entries in the source; they are usually repeats but may differ in a detail not shown here. Identical values can stand only once. About 530 (0.24%) of roughly 220,000 compounds were called active. Only a selection was taken, and actives are over-represented in it overall. Potency and affinity values are given separately. Unmarked numbers belong to inactive results. Cut-off read from the data, not from the text of the source: active = inhibition above about 13%; inconclusive = no clear call, values can overlap the other calls; inactive = below that.

The molecules below were run against Bifunctional protein GlmU (Mycobacterium tuberculosis (strain ATCC 25618 / H37Rv)) (UniProt P9WMN3) (assay: inhibition of mycobacterial GlmU enzyme – biochemical, glucosamine-1-phosphate acetyltransferase (AID 1376;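 note: 0% = complete reaction with vehicle and 100% = reaction without substrate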)). Conditions: M. tuberculosis GlmU acetyltransferase enzyme assay; active compounds read high;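 tested at 30 µM in the primary screen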.
Sequence of Bifunctional protein GlmU (Mycobacterium tuberculosis (strain ATCC 25618 / H37Rv)) (P9WMN3 whole entry, looked up): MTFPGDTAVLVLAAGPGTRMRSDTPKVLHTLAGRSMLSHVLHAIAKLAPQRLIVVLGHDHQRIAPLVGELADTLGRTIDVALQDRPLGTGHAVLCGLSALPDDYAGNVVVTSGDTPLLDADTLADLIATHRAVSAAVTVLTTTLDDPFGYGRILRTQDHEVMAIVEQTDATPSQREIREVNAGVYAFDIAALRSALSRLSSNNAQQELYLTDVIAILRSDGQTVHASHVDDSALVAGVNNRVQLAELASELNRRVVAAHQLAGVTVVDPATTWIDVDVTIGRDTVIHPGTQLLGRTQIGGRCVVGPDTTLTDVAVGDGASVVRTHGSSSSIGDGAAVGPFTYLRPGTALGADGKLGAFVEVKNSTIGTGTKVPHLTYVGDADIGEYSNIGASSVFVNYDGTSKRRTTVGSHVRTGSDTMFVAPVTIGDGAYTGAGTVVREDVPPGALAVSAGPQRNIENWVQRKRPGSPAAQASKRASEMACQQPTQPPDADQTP

Compared with `Cc1ccc2c(c1)cc(CN(Cc1cccs1)C(=O)c1ccco1)c1nnnn12`, `c1ccc(CSc2nnc(-c3cccs3)n2Cc2ccco2)cc1` is lower in inhibition: -1.3% for the first, -1.39% for the second.

Compared with `CC(=O)c1c(C)[nH]c(C(=O)COC(=O)CCCOc2ccccc2)c1C`, `COc1ccc(OCCCC(=O)NCCc2nc3ccccc3[nH]2)cc1` is lower in inhibition: 7.27% for the first, 5.71% for the second.

Compared with `O=S(=O)(N1CCOCC1)n1cnc2ccccc21`, `O=C(CSc1nc2ccccc2[nH]1)Nc1ccccc1N1CCOCC1` is lower in inhibition: 3.88% for the first, 2.16% for the second.

Compared with `COc1ccc(NC(=O)CN2C(=O)c3cccc4cccc2c34)c(OC)c1`, `COc1ccc(-n2cccc2/C=C2/NC(=O)N(c3cccc(Cl)c3)C2=O)cc1` is higher in inhibition: 0.85% for the first, 1.07% for the second.

Going from `CCN(C(=O)CN1CCN(S(=O)(=O)c2ccccc2C(F)(F)F)CC1)c1c(N)n(Cc2ccccc2)c(=O)[nH]c1=O` to `O=C1N[C@@H](Cc2ccccc2)C(=O)N2[C@@H]1C[C@@]1(Br)c3ccccc3N(S(=O)(=O)c3ccccc3)[C@@H]21`, the inhibition rises from -6.69% to 3.3%.

Compared with `CCS(=O)(=O)Nc1ccc(-c2nc3cccnc3s2)cc1`, `CCCS(=O)(=O)Nc1cccc(-c2nc3cccnc3s2)c1` is higher in inhibition: 0.1% for the first, 3.55% for the second.

First: COc1cc(C(=O)Oc2ccc3c(c2)OCC3=O)cc(OC)c1OC
Second: CCOC(=O)c1[nH]c2ccc(OC)cc2c1NC(=O)c1ccc2c(c1)OCO2
The inhibition of the first is higher: 1.2% for the first, -4.48% for the second.

Going from `Cc1ccccc1CSc1nnc(-c2ccco2)n1Cc1ccco1` to `Brc1ccc(CSc2ccc3nnc(-c4ccccn4)n3n2)cc1`, the inhibition falls from 1.77% to -0.66%.

First: Cc1ccc(OCC(=O)Nc2ccc(S(=O)(=O)N3CCCCC3)cc2)c([N+](=O)[O-])n1
Second: COc1ccccc1NS(=O)(=O)c1cc(NC(=O)c2sccc2C)ccc1N1CCCC1
The inhibition of the first is lower: -4.33% for the first, 0.4% for the second.

First: O=C(CN(CC1CCCO1)S(=O)(=O)c1ccc(S(=O)(=O)NCC2CCCO2)cc1)Nc1ccccc1 (centres undefined)
Second: O=C(NCc1ccccc1)c1ccc2c(=O)[nH]c3c(C(=O)NCC4CCCO4)sc(=S)n3c2c1 (centres undefined)
The inhibition of the first is higher: 5.97% for the first, 4.19% for the second.

Compared with `CCOC(=O)c1cnc(-n2nc(C)cc2C)nc1Oc1ccccc1F`, `CCOC(=O)c1cnc(-n2nc(C)cc2C)nc1Oc1ccc(C(=O)OC)cc1` is higher in inhibition: -3.61% for the first, -2.28% for the second.

Going from `CCOC(=O)c1[nH]c2ccccc2c1NC(=O)c1ccc2c(c1)OCO2` to `O=C(Nc1ccccc1)c1ccc2snnc2c1`, the inhibition rises from -1.52% to -0.53%.

Going from `O=C(Nc1ccon1)c1ccccc1F` to `O=C(Nc1cccc(C(F)(F)F)c1)c1ccco1`, the inhibition falls from -0.14% to -3.67%.

First: O=C(CCN1C(=O)c2ccccc2C1=O)NC(=S)Nc1ccccc1
Second: O=C(CCN1C(=O)c2ccccc2C1=O)NC(=S)Nc1ccccc1Cl
The inhibition of the first is higher: 2.69% for the first, -2.84% for the second.

Going from `Cc1ccc(C(c2c(O)nc3n(c2=O)CCS3)c2c(O)nc3n(c2=O)CCS3)cc1` to `O=c1c(C(c2ccccc2)c2c(O)nc3n(c2=O)CCS3)c(O)nc2n1CCS2`, the inhibition rises from -1.5% to 3.94%.

First: CCC(C)C1=CC(=Nc2c(C)n(C)n(-c3ccccc3)c2=O)C=C(C(C)CC)C1=O (centres undefined)
Second: CC1=CC(=Nc2c(C)n(C)n(-c3ccccc3)c2=O)C=C(C)C1=O
The inhibition of the first is higher: -5.03% for the first, -6.33% for the second.

First: O=C(NC1CC1)C1=C[C@@H](c2ccc(C(F)(F)F)cc2)C[C@@H](OCCCCO)O1
Second: CS(=O)(=O)NNC(=O)c1sccc1OCc1ncc(C(F)(F)F)cc1Cl
The inhibition of the first is higher: 0.57% for the first, -2.98% for the second.

First: CCOc1cc(/C=C2/C(=O)ON=C2C)ccc1OCc1ccccc1F
Second: O=C(O)c1cccc(-n2cccc2/C=C2/NC(=O)N(Cc3ccccc3F)C2=O)c1
The inhibition of the first is lower: -0.49% for the first, 7.3% for the second.

Going from `S=C(NCCc1ccccn1)Nc1cccc(Cl)c1` to `CCCCN(CC)Cc1ccc(CNC(=S)Nc2cccc(F)c2)o1`, the inhibition falls from 2.84% to -3.9%.

Going from `O=C(CCSc1ccccc1)Nc1nnc(-c2ccccc2)o1` to `Cc1ccccc1Nc1nc(N)nc(COC(=O)c2ccccc2)n1`, the inhibition rises from -1.24% to 6.9%.

Going from `O=C(c1coc(=O)c(Br)c1)N1CCCc2ccccc21` to `COc1ccccc1N1CCN(C(=O)c2coc(=O)c(Br)c2)CC1`, the inhibition rises from -0.3% to 2.74%.

Compared with `O=C(c1coc(=O)c(Br)c1)N1CCC(C(O)(c2ccccc2)c2ccccc2)CC1`, `O=C(N/N=C/c1cccn1-c1cccc(C(=O)O)c1)Nc1ccccc1` is higher in inhibition: -1.06% for the first, 7.06% for the second.

First: COc1ccc(C(=O)N2CCOCC2)cc1Br
Second: COc1ccccc1Nc1nc(N)nc(CN2CCOCC2)n1
The inhibition of the first is higher: -2.45% for the first, -4.21% for the second.

Going from `CC(c1ccccc1)C1CC(=O)N(c2ccc(C(=O)O)cc2)C1=O` (centres undefined) to `O=C(Nc1ccc(-c2nc3ccccc3[nH]2)cc1)c1ccc(N2C(=O)CCC2=O)cc1`, the inhibition rises from -1.47% to -0.75%.

Compared with `CC(C)CNc1c(N)c(=O)oc2ccccc12`, `Cc1ccccc1Nc1nc(N)nc(COC(=O)c2cccn2C)n1` is higher in inhibition: -2.95% for the first, 2.68% for the second.

First: N#C/C(=C\c1ccc[nH]1)C(=O)NCC1CCCO1 (centres undefined)
Second: N#C/C(=C/c1cccn1-c1cccc(C(=O)O)c1)c1ccc(F)cc1
The inhibition of the first is lower: 2.87% for the first, 2.91% for the second.

Going from `COc1cccc(/C=N\n2c(C)nnc2C)c1OC` to `C/C=C1/CN2[C@@H]3C4CO[C@@H]3c3c([nH]c5cc(OC)ccc35)[C@@H]2CC14` (some centres undefined), the inhibition falls from 8.8% to 4.24%.

First: Cc1ccc(N2C(=O)c3ccccc3C2C(=O)c2cc(C)ccc2O)cc1 (centres undefined)
Second: Cc1ccc(N2C(=O)c3ccccc3C2C(=O)c2ccc(C)c(C)c2O)cc1 (centres undefined)
The inhibition of the first is lower: -7.05% for the first, -5.61% for the second.

Going from `CN1CCSc2ccc(C(=O)Nc3cc(F)ccc3F)cc21` to `COc1ccc(CCC(=O)Nc2cc(Cl)ccc2N2CCN(C)CC2)cc1`, the inhibition rises from -5.68% to -2.71%.

Going from `Cc1ccc(C(=O)C2CCN(CC(=O)NC3CCCCC3)CC2)cc1` to `O=C(Cn1nc(-c2ccccc2)ccc1=O)N1CCC2(CC1)OCCO2`, the inhibition falls from 1.4% to -1.66%.

Compared with `CCOC(=O)c1cc(-c2ccc(/C=C3/C(=O)NC(=O)C(C#N)=C3C)o2)ccc1Cl`, `CC1(C)OC(=O)C(=Cc2ccc(-c3ccc(S(N)(=O)=O)cc3)o2)C(=O)O1` is higher in inhibition: -3.05% for the first, -2.03% for the second.

Going from `Cc1cc(C)nc(NN=C2CCCC2)n1` to `CC(C)C(=O)N1N=C2CCCCC2C1(O)C(F)(F)F` (centres undefined), the inhibition rises from -4.71% to -2.41%.

First: Cc1ccc(CN2C(=O)N/C(=C\c3cccn3-c3cccc(C(=O)O)c3)C2=O)cc1
Second: O=C(O)c1cccc(-n2cccc2/C=C2/NC(=O)N(c3cccc(Cl)c3)C2=O)c1
The inhibition of the first is higher: 7.01% for the first, 2.42% for the second.

Compared with `N#C/C(=C/c1cccn1-c1cccc(C(=O)O)c1)c1ccc(Cl)cc1`, `N#Cc1ccccc1CN1C(=O)S/C(=C/c2cccn2-c2cccc(C(=O)O)c2)C1=O` is lower in inhibition: 7.87% for the first, 2.69% for the second.

First: O=C(O)c1ccc(COc2ccccc2/C=C2/NC(=O)N(c3cccc(Cl)c3)C2=O)cc1
Second: O=C1N/C(=C/c2cccn2-c2ccccc2)C(=O)N1Cc1ccc(F)cc1
The inhibition of the first is lower: -4.52% for the first, 1.54% for the second.

Compared with `ON=Cc1cccn1-c1ccccc1`, `O=C1N/C(=C/c2cccn2-c2ccc(F)cc2)C(=O)N1Cc1ccccc1` is lower in inhibition: 2.34% for the first, -0.61% for the second.

First: S=C=Nc1ccccn1
Second: O=C(CSc1ncn[nH]1)NCCOc1ccccc1
The inhibition of the first is higher: -0.05% for the first, -0.55% for the second.

Compared with `Cc1ccc(NC(=S)N/N=C2\CC(C)(C)Oc3ccc(O)cc32)cc1`, `CN1C(=O)S/C(=C/c2cccn2-c2cccc(C(=O)O)c2)C1=O` is lower in inhibition: 0.56% for the first, -3.46% for the second.

In the case of `N#CC(C#N)=Cc1cccn1-c1ccc(S(N)(=O)=O)cc1`, the inhibition is reported as -1.86%.

In the case of `CCS(=O)(=O)Nc1cccc(-c2nc3cccnc3s2)c1`, the inhibition is reported as 14.4% (active).
With `c1ccc(CSc2nnc(-c3ccco3)n2Cc2ccco2)cc1` the inhibition was 13% (active).
With `CCOC(=O)c1cnc(-n2nc(C)cc2C)nc1Oc1ccc(C#N)cc1` the inhibition was 13.1% (active).
For `CCOC(=O)c1[nH]c2cc(OC)c(OC)cc2c1NC(=O)c1ccc2c(c1)OCO2`, the inhibition was 17.8% (active).
For `Cc1cc(C)cc(NC(=S)NC(=O)CCN2C(=O)c3ccccc3C2=O)c1`, the inhibition was 13.3% (active).
With `CCCCCNC(=O)c1ccc2c(=O)[nH]c3c(C(=O)NCC4CCCO4)sc(=S)n3c2c1` (centres undefined) the inhibition was -1.14% and 8.81%.
With `Cc1ccc(CNC(=O)c2ccc3c(=O)[nH]c4c(C(=O)NCC5CCCO5)sc(=S)n4c3c2)cc1` (centres undefined) the inhibition was 13.2% (active).
`O=c1c(C(c2c(O)nc3n(c2=O)CCS3)c2cccc3ccccc23)c(O)nc2n1CCS2` was tested, and the inhibition was 15.3% (active).
`Cc1c(N=C2C=C(Br)C(=O)C(Br)=C2)c(=O)n(-c2ccccc2)n1C` was tested, and the inhibition was 14.5% (active).
For `CCc1ccccc1Nc1nc(N)nc(COC(=O)c2cccn2C)n1`, the inhibition was 13.1% (active).
In the case of `Cc1ccc(N2C(=O)c3ccccc3C2C(=O)c2ccc(O)cc2O)cc1` (centres undefined), the inhibition is reported as 13.2% (active).
In the case of `CC1=C(C#N)C(=O)NC(=O)/C1=C/c1ccc(-c2ccc(S(N)(=O)=O)cc2)o1`, the inhibition is reported as 14.3% (active).
For `O=C(O)c1cccc(-n2cccc2/C=C2/NC(=O)N(c3ccc(Cl)cc3)C2=O)c1`, the inhibition was 68.6% (active).
For `O=C(O)c1cccc(-n2cccc2/C=C2\NC(=O)N(Cc3ccc(F)cc3)C2=O)c1`, the inhibition was 13.9% (active).
With `O=C(O)c1ccc(-n2cccc2/C=C2/NC(=O)N(c3ccccc3)C2=O)cc1` the inhibition was 14.4% (active).
`O=C(O)c1cccc(-n2cccc2/C=C2\SC(=O)N(Cc3ccccc3F)C2=O)c1` was tested, and the inhibition was 14.4% (active).
For `N#CC(C#N)=Cc1cccn1-c1ccc(C(=O)O)cc1`, the inhibition was 13.8% (active).
